# Values joined by “and” are separate entries in the source; they are usually repeats but may differ in a detail not shown here. Identical values can stand only once. Inconclusive results are not listed. A call without a number means that no potency is given here. A structure can be active in one record and inactive in another. Active and inactive are the calls of the source. Unless noted, the call rests on the fitted dose curve.
# What was measured:
# [1] = qHTS assay to identify small molecule antagonists of the sonic hedgehog signaling (Shh) pathway (AID 1259369); further: nearly all actives have a fitted effect of over 45% in size; further: potency means the concentration at half of the fitted maximal effect
# In short: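 Inhibition of Shh signalling is measured as reduced Gli1-response-element firefly luciferase output in an NIH/3T3-derived stable reporter clone stimulated with conditioned medium for 24hr.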
# [2] = target: Estrogen receptor beta (Homo sapiens) (UniProt Q92731); experiment: qHTS assay to identify small molecule agonists of the estrogen receptor beta (ER-beta) signaling pathway (AID 1259377; active means well fitted activation curve with a large enough effect in the signal ratio in the repeat runs, not every such curve was filed as active; the % refers to the signal ratio)
# Sequence of Estrogen receptor beta (Homo sapiens) (Q92731 whole entry, looked up): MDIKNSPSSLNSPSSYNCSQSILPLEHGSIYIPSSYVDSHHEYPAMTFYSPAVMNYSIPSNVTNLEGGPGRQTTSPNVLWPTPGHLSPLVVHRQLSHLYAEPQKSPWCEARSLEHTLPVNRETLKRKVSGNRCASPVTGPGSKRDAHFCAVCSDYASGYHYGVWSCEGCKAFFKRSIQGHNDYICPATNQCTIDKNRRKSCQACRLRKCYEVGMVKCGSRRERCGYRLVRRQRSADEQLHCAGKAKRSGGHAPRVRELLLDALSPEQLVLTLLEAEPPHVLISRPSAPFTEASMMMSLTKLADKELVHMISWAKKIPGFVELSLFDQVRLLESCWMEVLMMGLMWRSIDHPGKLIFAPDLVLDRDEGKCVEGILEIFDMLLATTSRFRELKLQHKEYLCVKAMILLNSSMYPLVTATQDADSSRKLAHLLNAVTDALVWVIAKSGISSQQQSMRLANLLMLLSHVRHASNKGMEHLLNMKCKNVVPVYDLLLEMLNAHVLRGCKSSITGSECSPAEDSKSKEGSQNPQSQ
# In short: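 Reporter cells (HEK293T, ER-beta-UAS-bla) receive compounds or DMSO after a 6 hr pre-incubation. They then incubate 16 hr at 37C/5% CO2, and fluorescence from LiveBLAzer B/G substrate is measured after 2 hours at room temperature.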
# [3] = target: Estrogen receptor beta (Homo sapiens) (UniProt Q92731); experiment: qHTS assay to identify small molecule antagonists of the estrogen receptor beta (ER-beta) signaling pathway (AID 1259378; active means well fitted inhibition curve with a large enough effect in the signal ratio in the repeat runs, not every such curve was filed as active; the % refers to the signal ratio; further: potency means the concentration at half of the fitted maximal effect)
# In short: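 ER-beta-UAS-bla HEK293T cells in 2% charcoal-stripped FBS medium treated with compound plus 1nM final 17-beta-estradiol for 16 hr at 37C. Beta-lactamase reporter read by FRET substrate fluorescence after 2 hours at room temperature.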
# [4] = qHTS assay to identify small molecule agonists of the androgen receptor (AR) signaling pathway in the presence of an antagonist - cell viability counter screen (AID 1259379; active means well fitted curve in the direction sought with a large enough effect in the repeat runs; an effect the other way counts as inactive or inconclusive; further: nearly all actives have a fitted effect of over 25% in size; further: potency means the concentration at half of the fitted maximal effect)
# In short: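 Fluorescence from CellTiter-Fluor, added after 15 hr and read 1 hr later, gave cell viability. Cells were MDA-kb2 exposed to compounds (15 concentrations) in the presence of 3.0uM nilutamide at 37C, 0% CO2.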
# [5] = qHTS assay to identify small molecule agonists of the estrogen receptor beta (ER-beta) signaling pathway - cell viability counter screen (AID 1259380; active means well fitted curve in the direction sought with a large enough effect in the repeat runs; an effect the other way counts as inactive or inconclusive; further: nearly all actives have a fitted effect of over 30% in size; further: potency means the concentration at half of the fitted maximal effect)
# In short: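 Same-well viability counter screen. Cells: ER-beta-UAS-bla HEK293T, plated 6 hr before compound, in 2% charcoal-stripped FBS. Compound exposure 16 hr, 37C; viability by CellTiter-Glo luminescence after 30 min at room temperature.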
# [6] = qHTS assay to identify small molecule antagonists of the estrogen receptor beta (ER-beta) signaling pathway - cell viability counter screen (AID 1259382; active means well fitted curve in the direction sought with a large enough effect in the repeat runs; an effect the other way counts as inactive or inconclusive; further: nearly all actives have a fitted effect of over 55% in size; further: potency means the concentration at half of the fitted maximal effect)
# In short: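 Following a 6 hr plating period, HEK293T cells carrying a UAS-driven beta-lactamase reporter under ER-beta control received compounds and 1nM E2 (final). After 16 hr at 37C and 2 hr substrate loading, CellTiter-Glo luminescence indicated viability.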
# [7] = target: Estrogen receptor (Homo sapiens) (UniProt P03372); experiment: qHTS assay to identify small molecule agonists of the estrogen receptor alpha (ER-alpha) signaling pathway in the presence of an antagonist (AID 1259383); further: top concentration of the series differs between compounds; nearly all actives have a fitted effect of over 15% in size
# Sequence of Estrogen receptor (Homo sapiens) (P03372 whole entry, looked up): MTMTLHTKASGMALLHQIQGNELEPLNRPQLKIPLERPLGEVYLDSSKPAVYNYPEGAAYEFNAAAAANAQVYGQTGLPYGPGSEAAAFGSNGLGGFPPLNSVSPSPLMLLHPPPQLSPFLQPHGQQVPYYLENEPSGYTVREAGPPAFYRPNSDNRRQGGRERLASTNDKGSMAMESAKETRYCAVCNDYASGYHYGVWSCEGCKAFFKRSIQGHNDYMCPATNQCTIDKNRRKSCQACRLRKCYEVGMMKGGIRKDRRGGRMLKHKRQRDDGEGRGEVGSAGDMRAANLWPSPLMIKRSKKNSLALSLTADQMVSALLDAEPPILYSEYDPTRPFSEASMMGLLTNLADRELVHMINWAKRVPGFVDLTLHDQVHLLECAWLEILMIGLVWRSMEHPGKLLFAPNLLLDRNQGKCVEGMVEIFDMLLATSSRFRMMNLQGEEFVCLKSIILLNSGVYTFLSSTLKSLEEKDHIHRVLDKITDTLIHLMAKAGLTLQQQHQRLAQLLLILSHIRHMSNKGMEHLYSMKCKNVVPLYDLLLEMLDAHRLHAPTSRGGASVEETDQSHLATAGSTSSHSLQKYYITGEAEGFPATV
# In short: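 Cells are hormone-deprived for 5 days (charcoal-stripped FBS, no phenol red), plated for 24hr, spiked with 10.0nM ICI-182,780, then dosed at 15 concentrations. After 22hr at 37C, ONE-Glo luminescence reports ERE-luciferase activity.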
# [8] = qHTS assay to identify small molecule agonists or antagonists of the thyroid stimulating hormone receptor (TSHR) signaling pathway - wild type cell line counter screen (AID 1259384)
# In short: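 Wild-type Hek293 cells, 800/well, 18 h at 37C, then compound with Ro20-1724 for 30 min RT. cAMP by HTRF (cAMP-d2/anti-cAMP cryptate), 1 h RT, fluorescence read. 15 concentrations, triplicates.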
# [9] = target: Androgen receptor (Homo sapiens) (UniProt P10275); experiment: qHTS assay to identify small molecule agonists of the androgen receptor (AR) signaling pathway in the presence of an antagonist (AID 1259381); further: nearly all actives have a fitted effect of over 15% in size
# Sequence of Androgen receptor (Homo sapiens) (P10275 whole entry, looked up): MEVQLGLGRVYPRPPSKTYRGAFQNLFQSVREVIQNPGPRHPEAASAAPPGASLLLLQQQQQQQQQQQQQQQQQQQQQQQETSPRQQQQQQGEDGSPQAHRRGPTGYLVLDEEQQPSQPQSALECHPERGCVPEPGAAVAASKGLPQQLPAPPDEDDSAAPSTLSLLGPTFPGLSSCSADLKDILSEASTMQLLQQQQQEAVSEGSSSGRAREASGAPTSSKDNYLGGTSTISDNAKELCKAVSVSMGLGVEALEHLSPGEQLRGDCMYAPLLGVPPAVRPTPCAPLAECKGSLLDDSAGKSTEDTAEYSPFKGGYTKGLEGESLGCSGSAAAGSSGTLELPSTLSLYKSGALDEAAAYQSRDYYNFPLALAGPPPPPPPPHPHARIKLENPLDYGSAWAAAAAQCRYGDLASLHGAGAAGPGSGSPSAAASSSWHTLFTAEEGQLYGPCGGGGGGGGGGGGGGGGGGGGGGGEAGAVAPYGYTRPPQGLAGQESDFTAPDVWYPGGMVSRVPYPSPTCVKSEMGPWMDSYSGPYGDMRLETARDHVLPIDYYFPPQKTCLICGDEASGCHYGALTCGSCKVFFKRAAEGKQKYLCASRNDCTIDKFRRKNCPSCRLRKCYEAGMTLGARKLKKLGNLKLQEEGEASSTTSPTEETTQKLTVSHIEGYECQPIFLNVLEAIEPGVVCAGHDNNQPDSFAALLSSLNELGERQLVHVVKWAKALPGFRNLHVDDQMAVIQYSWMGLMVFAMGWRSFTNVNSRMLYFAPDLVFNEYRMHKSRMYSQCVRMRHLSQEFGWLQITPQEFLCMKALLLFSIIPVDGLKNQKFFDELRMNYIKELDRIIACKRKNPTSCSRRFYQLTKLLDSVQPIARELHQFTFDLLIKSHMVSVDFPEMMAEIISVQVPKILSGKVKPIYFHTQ
# In short: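 Cells are MDA-kb2 (human breast carcinoma, MMTV-luc, AR/GR responsive). Nilutamide is present at 3.0uM final throughout; compounds are added at 15 concentrations and incubated 16hr at 37C before ONE-Glo luminescence detection.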
# [10] = target: Thyrotropin receptor (Homo sapiens) (UniProt P16473); experiment: qHTS assay to identify small molecule antagonists of the thyroid stimulating hormone receptor (TSHR) signaling pathway (AID 1259385); further: nearly all actives have a fitted effect of over 20% in size; further: potency means the concentration at half of the fitted maximal effect
# Sequence of Thyrotropin receptor (Homo sapiens) (P16473 whole entry, looked up): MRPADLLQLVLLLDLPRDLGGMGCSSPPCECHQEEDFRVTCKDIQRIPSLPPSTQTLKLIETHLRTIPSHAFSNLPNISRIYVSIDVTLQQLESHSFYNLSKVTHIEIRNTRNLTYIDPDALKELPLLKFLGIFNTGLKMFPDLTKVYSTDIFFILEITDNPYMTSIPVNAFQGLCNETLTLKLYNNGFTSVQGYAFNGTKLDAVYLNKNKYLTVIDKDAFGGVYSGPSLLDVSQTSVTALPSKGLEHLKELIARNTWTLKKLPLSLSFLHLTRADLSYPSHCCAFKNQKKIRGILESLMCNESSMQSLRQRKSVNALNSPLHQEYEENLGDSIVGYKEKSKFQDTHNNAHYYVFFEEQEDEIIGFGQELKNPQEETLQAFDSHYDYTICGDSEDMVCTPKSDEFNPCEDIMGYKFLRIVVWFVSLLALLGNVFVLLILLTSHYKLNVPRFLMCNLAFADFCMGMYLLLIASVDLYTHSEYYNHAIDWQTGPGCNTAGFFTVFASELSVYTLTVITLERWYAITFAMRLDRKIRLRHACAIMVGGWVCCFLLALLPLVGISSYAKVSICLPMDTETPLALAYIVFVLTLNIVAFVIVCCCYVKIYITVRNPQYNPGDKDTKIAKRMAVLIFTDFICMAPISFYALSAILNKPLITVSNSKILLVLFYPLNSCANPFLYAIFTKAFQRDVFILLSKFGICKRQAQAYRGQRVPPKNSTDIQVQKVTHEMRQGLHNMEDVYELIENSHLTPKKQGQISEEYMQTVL
# In short: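 TSHR-HEK293 cells (800/well) plated 18 h, then compounds with Ro20-1724 and TSH at 1.5 ng/mL final, 30 min at room temperature. cAMP quantified by HTRF (cAMP-d2/anti-cAMP-cryptate, 1 h); 15 concentrations in triplicate.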
Structure (SMILES),Potency [1],outcome [2],Potency [3],Potency [4],Potency [5],Potency [6],Potency [7],Potency [8],Potency [9],Potency [10]
CCCCOCCOC(=O)c1ccccc1C(=O)OCCOCCCC,26.7 µM (active),inactive,inactive,inactive,inactive,inactive,inactive,inactive,–,–
Oc1ccc(Cl)cc1Cc1cc(Cl)ccc1O,15.6 µM (active) and 21.7 µM (active),inactive,17.5 µM (active) and 19.3 µM (active) and 23.7 µM (active),39.3 µM (active) and 27.3 µM (active) and 29.8 µM (active),49.4 µM (active) and 48.6 µM (active) and 18.8 µM (active),27.8 µM (active) and 27.3 µM (active),inactive,inactive,inactive,inactive
CN1C(=O)c2ccc([N+](=O)[O-])cc2C1=O,inactive,inactive,inactive,inactive,inactive,inactive,inactive,inactive,inactive,inactive
BrC1CCC(Br)C(Br)CCC(Br)C(Br)CCC1Br (centres undefined),32.6 µM (active),inactive,inactive,inactive,30.5 µM (active) and 46.1 µM (active),54.3 µM (active) and 46.1 µM (active),inactive,inactive,inactive,–
O=Nc1ccc(Nc2ccccc2)cc1,1.38 µM (active) and 2.43 µM (active),inactive,68.6 µM (active),54.8 µM (active) and 54.5 µM (active),61.4 µM (active) and 48.6 µM (active),61.4 µM (active),inactive,–,inactive,–
CO[Si](OC)(OC)c1ccccc1,inactive,inactive,inactive,inactive,inactive,inactive,inactive,inactive,–,inactive
COC(=O)c1cccc(C(=O)OC)c1,inactive,inactive,inactive,inactive,inactive,inactive,inactive,–,inactive,–
CC(=O)Nc1ccc(C(=O)CCl)cc1,inactive and 30.6 µM (active),inactive,inactive,54.5 µM (active),inactive,inactive,–,inactive,inactive,inactive
c1cnc2cc3c(cc2n1)C1CNCC3C1,inactive,inactive,inactive,inactive,inactive,inactive,inactive,–,–,–
Cc1cccc(O)c1C,inactive,inactive,inactive,inactive,inactive,inactive,inactive,inactive,–,inactive
Cc1ccc(S(=O)(=O)Oc2ccc(N=Nc3ccc(-c4ccc(N=Nc5c(O)ccc6cc(S(=O)(=O)O)cc(S(=O)(=O)O)c56)c(C)c4)cc3C)cc2)cc1,inactive,inactive,inactive,24.4 µM (active) and 17.8 µM (active),inactive,inactive,–,inactive,inactive,61.4 µM (active)
COc1nc(C)nc(Cl)c1NC1=NCCN1,inactive,inactive,inactive,inactive,inactive,inactive,inactive,inactive,–,inactive
CC(C(O)c1ccc(O)cc1)N1CCC(Cc2ccccc2)CC1 (centres undefined),inactive,inactive,inactive,inactive,inactive,inactive,inactive,–,–,–
CC1COC(=O)O1 (centres undefined),inactive,inactive,inactive,inactive,inactive,inactive,inactive,inactive,inactive,inactive
CC(=O)N[C@@H](CS)C(=O)O,inactive,inactive,inactive,inactive,inactive,inactive,inactive,inactive,–,inactive
COc1ccc(Cc2cnc(N)nc2N)cc1OC,inactive,inactive,inactive,inactive,inactive,inactive,inactive,–,inactive,inactive
CCCCN(CCO)CCCC,inactive,inactive,inactive,inactive,inactive,inactive,inactive,inactive,–,inactive
CC(N)=O,inactive,inactive,–,inactive,inactive,inactive,–,–,–,inactive
CC(C)(C)c1ccccc1,inactive,inactive,inactive,inactive,inactive,inactive,–,inactive,–,inactive
C1COC(NC(C2CC2)C2CC2)=N1,inactive,inactive,inactive,inactive,inactive,inactive,inactive,–,–,inactive
CC(C)(C)c1cc(C(C)(C)C)c(O)c(C(C)(C)C)c1,inactive,inactive,inactive,inactive,inactive and 48.6 µM (active),inactive,inactive,–,–,inactive

# From PubChem BioAssay (Tox21)
